Most compounds without a hit are left out; they make up all but 2.4% or so of the library.
FEN1 inhibitor – inhibitors of human flap endonuclease 1; Potency, µM (doses to about 114 µM), without a hit: at the highest dose activity change, negative = inhibition, most hits filed as inhibitors; Recombinant FEN1 flap cleavage, fluorescence, 15 min; actives 0.35% (n = 390,000); note: % is set by controls: 0 for no effect and ±100 for the full control effect; nearly all actives have a fitted effect of over 65% in size
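FEN1 at 10 nM, compound pretreatment for 15 min (room temperature), 50 nM final substrate to initiate; endpoint reads at 0 and 15 min; DMSO-only plates used as vehicle background.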
Pol iota inh – DNA polymerase iota (human) inhibition | Pol iota fluorescent replication assay, 10 min | Q9UNA4 | actives 1% (n = 390,000) | AID 588590 | Potency, µM (titrated, usually from 115 µM), for the others: top-dose activity, negative = inhibition, actives largely listed as inhibitors
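Fluorescent replication assay read twice, at 0 min and 10 min after adding 50 nM (final) substrate. Enzyme (10 nM) and compounds were first incubated 15 min at room temperature; enzyme-free buffer wells were negative controls.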
POLH inh – inhibitors of human DNA polymerase eta | recombinant Pol eta, fluorescent DNA replication assay | Q9Y253 | actives 1.2% (n = 390,000) | Potency, µM (highest dose often 114 µM), inactives show top-dose activity change, negative = inhibition, actives largely listed as inhibitors; note: % is set by controls: 0 for no effect and ±100 for the full control effect
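Pol eta (10 nM) was preincubated with compounds for 15 min at room temperature, after which fluorescent replication substrate (50 nM final) was added to start the reaction. Fluorescence was read kinetically at 0 and 10 min.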
Pol beta inh – blocks human DNA polymerase beta activity; P06746; Pol beta primer extension/strand displacement, fluorescence kinetic; Potency, µM (highest dose often 114 µM), inactives show at the highest dose activity change, negative = inhibition, hits mostly inhibitors; actives 1.3% (n = 340,000); note: % is set by controls: 0 for no effect and ±100 for the full control effect
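10 nM enzyme + cpd, 15 min RT; start with substrate 50 nM final; read 0 min and after 10 min RT. Corrected, normalized data; 4-parameter Hill curve fit.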
POLK inh – DNA polymerase kappa (human) inhibition. Q9UBT6. purified Pol kappa, fluorescent DNA synthesis assay, 10 min. Potency, µM (series often up to 107 µM), for inactives: top-dose activity, negative = inhibition, hits mostly inhibitors. actives 0.53% (n = 400,000); note: % is set by controls: 0 for no effect and ±100 for the full control effect
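Here, compound and 10 nM enzyme are combined for 15 min at room temperature; adding 50 nM substrate (final) starts DNA synthesis, tracked by fluorescence at 0 and 10 min against buffer-only wells.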
WRN inhibitor – inhibitors of human WRN helicase. Q14191. actives 0.46% (n = 360,000). WRN helicase unwinding, fluorescent forked duplex, kinetic. Potency, µM (highest dose often 114 µM), without a hit: at the top dose activity change, negative = inhibition, actives largely listed as inhibitors; note: % is set by controls: 0 for no effect and ±100 for the full control effect; nearly all actives have a fitted effect of over 55% in size
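Primary qHTS, 1536-well format. 20 nM WRN + compound, 15 min RT; start with 100 nM forked fluorophore/quencher duplex, 2 mM ATP (final); kinetic read ex 525/em 598 nm.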
The depositor's hits bear a star; ! = a repeat was not active; [ ] = remark or other dose. Calls come from the whole dose curve; as a rule, active = well fitted curve in the direction sought with a large enough effect; inconclusive = small, poorly fitted or top-dose-only effect, or another doubt; inactive = no such curve, though single readings can be large; an effect the other way counts as inactive or inconclusive. Potency is the fitted concentration of half-maximal effect.

`COc1ccc[n+](CC(=O)c2ccc(F)cc2)c1` gave FEN1 inhibitor 0.4%, Pol iota inh 11.0% and POLK inh -8.4%.
For Nc1nc2c(c(=O)[nH]1)N=C(CNc1ccc(C(=O)NC(CCC(=O)O)C(=O)O)cc1)CN2 (configuration not stated) the results were POLK inh -8.3%[19.4 µM].
`COc1ccc(Cl)cc1C(=O)Nc1nc2ccccc2[nH]1` gave FEN1 inhibitor 10.8%, Pol iota inh 79.4µM*, POLH inh -14.4%, Pol beta inh 44.7µM*, POLK inh -30.5% and WRN inhibitor -8.1%.
For COc1ccc(Cl)cc1NC(=O)CN(c1cc(C)cc(C)c1)S(=O)(=O)c1c(C)n[nH]c1C the results were FEN1 inhibitor inconclusive, Pol iota inh 79.4µM*, POLH inh inconclusive, Pol beta inh -9.0% and POLK inh inconclusive.
CCCn1c(=O)c2sccc2n2c(CCCC(=O)NCCOC)nnc12 was read as FEN1 inhibitor -8.6%, Pol iota inh 27.5%, POLH inh -10.3%, Pol beta inh 32.4% and POLK inh -1.7%.
For COc1ccccc1NC(=O)c1ncn(-c2ccccc2)n1 the results were FEN1 inhibitor 3.2%, Pol iota inh 89.1µM*, Pol beta inh 5.4% and POLK inh -7.2%.
`CC[C@H](C)[C@H](NC(=O)[C@H](Cc1ccc(O)cc1)NC(=O)[C@H](Cc1cnc[nH]1)NC(=O)[C@H](CCCNC(=N)N)NC(=O)[C@H](CC(C)C)NC(=O)[C@H](C)NC(=O)[C@H](CO)NC(=O)[C@H](Cc1ccc(O)cc1)NC(=O)[C@H](Cc1ccc(O)cc1)NC(=O)[C@H](CCCNC(=N)N)NC(=O)[C@H](C)NC(=O)[C@H](CCSC)NC(=O)[C@H](CC(=O)O)NC(=O)[C@H](CCC(=O)O)NC(=O)[C@H](C)NC(=O)[C@@H]1CCCN1C(=O)[C@H](C)NC(=O)[C@H](CC(=O)O)NC(=O)[C@H](CCC(=O)O)NC(=O)CNC(=O)[C@@H]1CCCN1C(=O)[C@H](CC(N)=O)NC(=O)[C@H](CC(=O)O)NC(=O)[C@@H]1CCCN1C(=O)[C@H](CCCCN)NC(=O)[C@H](CO)NC(=O)[C@@H]1CCCN1C(=O)[C@@H](N)Cc1ccc(O)cc1)C(=O)N[C@@H](CC(N)=O)C(=O)N[C@@H](CC(C)C)C(=O)N[C@@H](CC(C)C)C(=O)N[C@H](C(=O)N[C@@H](CCCNC(=N)N)C(=O)N1CCC[C@H]1C(=O)N[C@@H](CCCNC(=N)N)C(=O)N[C@@H](Cc1ccc(O)cc1)C(N)=O)[C@@H](C)O` gave POLK inh 13.7%[60.1 µM].
For COc1ccc(CN(C)CC(=O)Nc2c(C)cccc2C)c(OC)c1 the results were FEN1 inhibitor 1.0%, Pol iota inh 118.4%, POLH inh 0.9%, Pol beta inh 1.4%, POLK inh -8.6% and WRN inhibitor 2.0%.
Screening COc1ccc(C2c3cccn3CCN2S(=O)(=O)c2ccc([N+](=O)[O-])cc2)cc1 (configuration not stated) returned FEN1 inhibitor -9.2%, Pol iota inh 29.1%, POLH inh -20.4%, Pol beta inh -5.5% and POLK inh -4.1%[60.1 µM].
C[C@@H]1[C@H](c2ccccc2)OCCS(=O)(=O)N1Cc1cccc(C(F)(F)F)c1 was read as FEN1 inhibitor -3.3%, Pol iota inh 35.5% and POLK inh -12.4%.
`COc1ccc(NC(=O)c2oc3ccccc3c2NC(=O)C2CCCCC2)c(OC)c1` gave FEN1 inhibitor -8.8%, Pol iota inh 32.9%, POLH inh -18.1%, Pol beta inh 14.0% and POLK inh -1.6%.
Fc1ccc2[nH]c3c(N4CCc5ccccc5C4)ncnc3c2c1 was read as FEN1 inhibitor -1.2%, Pol iota inh -13.7%, POLH inh -16.6%, Pol beta inh 14.1µM*, POLK inh -10.9% and WRN inhibitor -25.1%.
For CCc1ccc(NC(=O)CCNS(=O)(=O)c2ccc3c(c2)oc(=O)n3C)cc1 the results were FEN1 inhibitor -6.6%, Pol iota inh 24.1%, POLH inh -22.0%, Pol beta inh -23.8% and POLK inh -23.7%.
Screening C#CCOCCOCCOCCNc1nc(N2CCN(C(=O)[C@H](Cc3ccc(O)cc3)n3cc([C@@H](N)CC(C)C)nn3)CC2)nc(N2CCN(C(=O)[C@H](Cc3ccc(O)cc3)n3cc([C@@H](N)CC(C)C)nn3)CC2)n1 returned Pol beta inh 31.6µM*.
For O=C(NNC(=O)c1ccccc1Cl)c1ccccc1Cl the results were FEN1 inhibitor 10.0%, Pol iota inh 27.1%, POLH inh -22.1%, Pol beta inh 89.1µM*, POLK inh -1.3% and WRN inhibitor -1.5%.
`Cc1cc([C@](C)(N)C(=O)O)ccc1P(=O)(O)O` gave POLK inh -3.8%[19.4 µM].
`N#CCCn1cc(CNCc2cccnc2)c(-c2ccccc2)n1` gave FEN1 inhibitor -17.4%, Pol iota inh -1.0% and POLK inh -0.9%.

Screens from PubChem BioAssay.
